Of roughly 7,900 targets only a part is listed; those with a hit were picked by preference. About 0.6% of all pairs of compound and target were hits. Unmarked numbers belong to inactive results.
Columns and labels:
Test in all cases: log2 fold change, soluble protein after heating vs DMSO (PISA); higher = thermal stabilisation; K562 cells, 10 uM, 30 min; active = over 0.2 and 3.5 SD of the protein, either way, in both replicates (recomputed)
[1] = compound: CC[C@@H]1C(=O)N(C)c2cnc(Nc3ccc(C(=O)NC4CCN(C)CC4)cc3OC)nc2N1C1CCCC1
Procedure, shortened: (§1)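 Quantification of soluble protein used TMTpro 16plex LC-MS/MS, with channel sums equalised. Samples were the supernatant after 21,000xg for 90 min of pooled aliquots from K562 cells (2×10^6 cells/mL) treated with 10 μM compound for 30 min, heated for 3 min over 48°C-58°C, and extracted in PBS with 0.5% NP-40 at 4°C. Values, from duplicates, describe thermal stability against control samples on a log2 fold-change scale.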

[2] = compound: CC[C@@H]1C(=O)N(C)c2cnc(Nc3ccc(C(=O)N[C@H]4CC[C@H](N5CCN(CC6CC6)CC5)CC4)cc3OC)nc2N1C(C)C [volasertib]
Procedure, shortened: as §1

[3] = compound: CC[C@H](C)N1C=C(C2=C(C=C(C=C21)C3=CN=C(C=C3)N4CCNCC4)C(=O)NCC5=C(C=C(NC5=O)C)C)C
Procedure, shortened: as §1

[4] = compound: CC[C@H](C)[C@@H](C(=O)N[C@@H]([C@@H](C)O)C(=O)N[C@@H](CC(C)C)C(=O)[C@]1(CO1)C)NC(=O)[C@H]([C@@H](C)CC)N(C)C(=O)C [epoxomicin]
Procedure, shortened: as §1

[5] = compound: CCn1c(C(=O)N(C2CC2)C2CC2)cc2c3c(ncn3C)c(Nc3cc(C)n(C)n3)nc21
Procedure, shortened: as §1

[6] = compound: CCn1cc(-c2ccnc3[nH]c(-c4cccc(CN(C)C)c4)cc23)c(-c2ccc(NC(=O)N(C)C)cc2)n1
Procedure, shortened: as §1

[7] = compound: CN(C)CC(=O)Nc1ccc2[nH]c(=O)c3ccccc3c2c1
Procedure, shortened: as §1

[8] = compound: CN(CCOC1=CC=C(C=C1)C[C@H]2C(=O)NC(=O)S2)C3=CC=CC=N3 (racemic) [rosiglitazone]
Procedure, shortened: as §1

[9] = compound: CN1C2=C(C3=C1C(=O)N(N=C3)CC4=CC(=CC=C4)N)SC(=C2)S(=O)C
Procedure, shortened: as §1

[10] = compound: CN1CCC(CNc2ccc3ncc(-c4cccc(OC(F)(F)F)c4)n3n2)CC1
Procedure, shortened: as §1

[11] = compound: CN1CCN(CCOc2cc(OC3CCOCC3)c3c(Nc4c(Cl)ccc5c4OCO5)ncnc3c2)CC1 [saracatinib]
Procedure, shortened: as §1

[12] = compound: CN1CCN(c2nc(C3=C(c4c[nH]c5ccccc45)C(=O)NC3=O)c3ccccc3n2)CC1 [sotrastaurin]
Procedure, shortened: as §1

[13] = compound: CN1CC[C@H](c2c(O)cc(O)c3c(=O)cc(-c4ccccc4Cl)oc23)[C@H](O)C1 [alvocidib]
Procedure, shortened: as §1

[14] = compound: CN1CCc2c(c3ccccc3n2Cc2ccc(C(=O)NO)cc2)C1 [Tubastatin A]
Procedure, shortened: as §1

[15] = compound: CNC(=O)C1=CC=CC=C1NC2=NC(=NC=C2Cl)NC3=C(C=C(C=C3)N4CCOCC4)OC
Procedure, shortened: as §1

[16] = compound: CNC(=O)c1ccc(Nc2ncc(C(F)(F)F)c(NCc3nccnc3N(C)S(C)(=O)=O)n2)cc1 [defactinib]
Procedure, shortened: as §1

[17] = compound: CNCc1ccc(-c2[nH]c3cc(F)cc4c3c2CCNC4=O)cc1 [rucaparib]
Procedure, shortened: as §1

[18] = compound: CNc1nc(-c2ccc3c(N)n[nH]c3c2)cc(N2C[C@@H](C(=O)NC3CCCCC3)CC[C@H]2C)n1
Procedure, shortened: as §1

[19] = compound: COC(=O)N[C@@H](C)CNc1nccc(-c2cn(C(C)C)nc2-c2cc(Cl)cc(NS(C)(=O)=O)c2F)n1 [encorafenib]
Procedure, shortened: as §1

[20] = compound: COC(=O)[C@H](CCSC)NC(=O)C1=C(C=C(C=C1)NC[C@H](CS)N)C2=CC=CC=C2
Procedure, shortened: as §1

Sequence of UniProt Q8N684 (Q8N684 whole entry, looked up): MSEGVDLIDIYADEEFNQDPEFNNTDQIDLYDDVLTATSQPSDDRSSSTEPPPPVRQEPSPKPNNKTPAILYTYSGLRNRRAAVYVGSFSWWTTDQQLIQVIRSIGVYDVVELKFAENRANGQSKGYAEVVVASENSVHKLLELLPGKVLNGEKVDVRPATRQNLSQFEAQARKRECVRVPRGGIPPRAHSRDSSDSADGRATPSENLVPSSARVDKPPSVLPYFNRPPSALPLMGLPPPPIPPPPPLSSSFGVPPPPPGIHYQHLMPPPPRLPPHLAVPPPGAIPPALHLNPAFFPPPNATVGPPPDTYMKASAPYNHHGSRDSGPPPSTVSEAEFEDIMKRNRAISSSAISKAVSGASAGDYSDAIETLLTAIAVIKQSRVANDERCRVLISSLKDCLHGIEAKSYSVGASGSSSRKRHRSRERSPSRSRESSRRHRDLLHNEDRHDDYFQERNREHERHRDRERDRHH
Sequence of UniProt P24311 (P24311 whole entry, looked up): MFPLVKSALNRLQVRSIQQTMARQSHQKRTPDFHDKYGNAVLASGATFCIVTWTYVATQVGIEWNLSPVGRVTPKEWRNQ
Sequence of UniProt P35219 (P35219 whole entry, looked up): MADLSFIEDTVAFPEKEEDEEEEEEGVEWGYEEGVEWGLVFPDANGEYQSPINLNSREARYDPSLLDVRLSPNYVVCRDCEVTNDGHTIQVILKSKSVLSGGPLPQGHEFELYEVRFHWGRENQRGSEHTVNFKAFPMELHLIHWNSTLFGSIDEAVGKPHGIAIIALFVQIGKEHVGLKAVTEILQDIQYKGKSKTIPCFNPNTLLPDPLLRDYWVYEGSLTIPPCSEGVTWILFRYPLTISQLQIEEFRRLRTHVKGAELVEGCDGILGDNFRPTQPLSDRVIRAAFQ
Sequence of UniProt O00748 (O00748 whole entry, looked up): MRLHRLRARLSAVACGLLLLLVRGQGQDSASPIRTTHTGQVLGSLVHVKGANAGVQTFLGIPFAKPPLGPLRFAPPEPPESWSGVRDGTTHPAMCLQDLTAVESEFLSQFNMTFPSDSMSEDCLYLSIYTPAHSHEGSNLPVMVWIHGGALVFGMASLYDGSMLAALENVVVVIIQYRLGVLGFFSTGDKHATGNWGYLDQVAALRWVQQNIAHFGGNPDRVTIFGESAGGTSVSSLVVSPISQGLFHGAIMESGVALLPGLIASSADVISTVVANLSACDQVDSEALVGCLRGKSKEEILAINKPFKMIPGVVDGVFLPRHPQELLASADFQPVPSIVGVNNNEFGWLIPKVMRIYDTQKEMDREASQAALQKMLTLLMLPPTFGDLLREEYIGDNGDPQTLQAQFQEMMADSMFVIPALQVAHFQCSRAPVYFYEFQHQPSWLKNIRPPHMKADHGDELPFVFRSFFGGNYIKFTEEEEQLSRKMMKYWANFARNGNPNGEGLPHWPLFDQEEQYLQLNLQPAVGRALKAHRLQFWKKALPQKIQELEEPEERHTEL
Sequence of UniProt Q8IX12 (Q8IX12 whole entry, looked up): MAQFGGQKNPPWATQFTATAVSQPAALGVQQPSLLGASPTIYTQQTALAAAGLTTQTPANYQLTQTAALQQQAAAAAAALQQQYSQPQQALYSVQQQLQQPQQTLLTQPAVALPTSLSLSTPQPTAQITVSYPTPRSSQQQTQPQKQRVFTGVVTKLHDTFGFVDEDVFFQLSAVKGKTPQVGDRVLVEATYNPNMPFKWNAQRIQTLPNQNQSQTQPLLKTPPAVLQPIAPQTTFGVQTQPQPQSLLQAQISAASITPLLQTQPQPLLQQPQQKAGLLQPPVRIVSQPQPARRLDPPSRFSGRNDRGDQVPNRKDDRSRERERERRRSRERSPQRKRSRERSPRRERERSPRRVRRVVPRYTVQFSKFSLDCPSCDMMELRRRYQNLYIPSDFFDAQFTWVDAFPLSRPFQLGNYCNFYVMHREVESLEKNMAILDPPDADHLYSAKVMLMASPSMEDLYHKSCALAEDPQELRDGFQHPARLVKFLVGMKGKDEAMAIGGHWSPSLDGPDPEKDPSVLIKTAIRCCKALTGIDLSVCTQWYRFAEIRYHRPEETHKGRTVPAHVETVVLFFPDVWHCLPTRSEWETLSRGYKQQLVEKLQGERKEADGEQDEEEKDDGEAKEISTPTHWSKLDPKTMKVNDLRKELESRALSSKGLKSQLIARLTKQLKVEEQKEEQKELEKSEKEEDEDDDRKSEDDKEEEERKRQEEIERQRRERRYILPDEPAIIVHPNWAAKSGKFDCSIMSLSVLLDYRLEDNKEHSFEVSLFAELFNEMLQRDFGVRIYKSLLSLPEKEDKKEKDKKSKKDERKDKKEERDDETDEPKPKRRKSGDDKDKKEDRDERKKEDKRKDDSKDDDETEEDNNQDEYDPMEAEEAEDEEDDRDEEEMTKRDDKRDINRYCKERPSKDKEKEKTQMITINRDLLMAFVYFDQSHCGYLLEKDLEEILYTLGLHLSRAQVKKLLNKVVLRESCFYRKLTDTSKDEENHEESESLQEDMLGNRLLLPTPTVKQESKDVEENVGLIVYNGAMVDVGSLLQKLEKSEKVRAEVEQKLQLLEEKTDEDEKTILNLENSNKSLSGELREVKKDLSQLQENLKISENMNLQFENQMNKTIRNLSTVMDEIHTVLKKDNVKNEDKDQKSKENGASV
Sequence of UniProt Q8IUI8 (Q8IUI8 whole entry, looked up): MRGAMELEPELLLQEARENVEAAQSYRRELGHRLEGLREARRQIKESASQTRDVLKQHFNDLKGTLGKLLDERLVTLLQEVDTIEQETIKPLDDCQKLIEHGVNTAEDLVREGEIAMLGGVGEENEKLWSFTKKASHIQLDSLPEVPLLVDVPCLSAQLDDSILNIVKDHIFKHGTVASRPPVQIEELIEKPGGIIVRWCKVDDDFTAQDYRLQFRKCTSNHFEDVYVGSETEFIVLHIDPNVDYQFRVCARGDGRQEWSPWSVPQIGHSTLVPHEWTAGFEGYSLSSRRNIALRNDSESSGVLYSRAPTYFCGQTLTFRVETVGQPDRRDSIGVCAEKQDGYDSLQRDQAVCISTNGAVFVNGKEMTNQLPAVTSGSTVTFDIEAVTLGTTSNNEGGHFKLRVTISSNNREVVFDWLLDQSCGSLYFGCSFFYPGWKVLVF
Sequence of UniProt Q9Y646 (Q9Y646 whole entry, looked up): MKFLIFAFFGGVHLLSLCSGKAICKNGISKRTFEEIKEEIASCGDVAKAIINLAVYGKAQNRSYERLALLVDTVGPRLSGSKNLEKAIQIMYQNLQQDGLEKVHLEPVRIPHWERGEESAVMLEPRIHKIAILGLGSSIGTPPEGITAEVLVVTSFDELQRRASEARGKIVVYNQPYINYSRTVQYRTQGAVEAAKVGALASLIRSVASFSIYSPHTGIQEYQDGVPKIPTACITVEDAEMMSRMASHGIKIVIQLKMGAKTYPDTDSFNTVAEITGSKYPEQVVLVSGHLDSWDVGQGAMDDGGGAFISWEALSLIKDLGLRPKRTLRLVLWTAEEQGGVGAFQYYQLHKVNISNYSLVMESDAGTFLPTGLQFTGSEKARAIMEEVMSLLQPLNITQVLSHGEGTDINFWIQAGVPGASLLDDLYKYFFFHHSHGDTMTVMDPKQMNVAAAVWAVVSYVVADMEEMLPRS
Sequence of UniProt A6NHX0 (A6NHX0 whole entry, looked up): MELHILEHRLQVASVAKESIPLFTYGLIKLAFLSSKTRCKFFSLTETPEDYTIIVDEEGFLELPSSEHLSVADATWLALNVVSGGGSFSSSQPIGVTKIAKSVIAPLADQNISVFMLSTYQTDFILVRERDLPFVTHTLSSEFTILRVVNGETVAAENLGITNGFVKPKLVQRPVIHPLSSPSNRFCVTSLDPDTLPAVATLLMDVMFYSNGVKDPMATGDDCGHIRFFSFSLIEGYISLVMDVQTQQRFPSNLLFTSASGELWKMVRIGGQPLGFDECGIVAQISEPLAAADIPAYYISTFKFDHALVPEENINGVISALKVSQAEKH
Sequence of UniProt Q96JM3 (Q96JM3 whole entry, looked up): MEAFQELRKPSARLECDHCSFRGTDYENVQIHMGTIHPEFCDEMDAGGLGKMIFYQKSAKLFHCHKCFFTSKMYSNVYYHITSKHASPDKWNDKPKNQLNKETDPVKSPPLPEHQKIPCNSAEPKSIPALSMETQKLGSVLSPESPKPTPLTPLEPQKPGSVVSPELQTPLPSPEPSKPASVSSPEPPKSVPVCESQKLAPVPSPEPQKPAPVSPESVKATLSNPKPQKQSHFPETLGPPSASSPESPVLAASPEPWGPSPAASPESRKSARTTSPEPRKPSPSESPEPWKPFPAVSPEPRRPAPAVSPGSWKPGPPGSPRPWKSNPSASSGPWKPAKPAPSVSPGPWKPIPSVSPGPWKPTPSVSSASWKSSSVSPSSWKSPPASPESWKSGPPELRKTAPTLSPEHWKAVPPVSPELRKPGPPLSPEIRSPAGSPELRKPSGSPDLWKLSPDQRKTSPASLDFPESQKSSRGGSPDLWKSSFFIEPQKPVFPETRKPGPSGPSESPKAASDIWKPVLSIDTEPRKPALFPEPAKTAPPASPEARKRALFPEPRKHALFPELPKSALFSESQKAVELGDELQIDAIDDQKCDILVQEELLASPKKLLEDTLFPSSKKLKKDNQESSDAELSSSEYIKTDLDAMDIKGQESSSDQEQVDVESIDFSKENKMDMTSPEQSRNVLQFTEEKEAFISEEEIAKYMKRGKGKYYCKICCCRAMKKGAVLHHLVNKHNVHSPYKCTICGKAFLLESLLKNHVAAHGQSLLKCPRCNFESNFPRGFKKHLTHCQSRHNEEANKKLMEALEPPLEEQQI
Sequence of UniProt Q7L3B6 (Q7L3B6 whole entry, looked up): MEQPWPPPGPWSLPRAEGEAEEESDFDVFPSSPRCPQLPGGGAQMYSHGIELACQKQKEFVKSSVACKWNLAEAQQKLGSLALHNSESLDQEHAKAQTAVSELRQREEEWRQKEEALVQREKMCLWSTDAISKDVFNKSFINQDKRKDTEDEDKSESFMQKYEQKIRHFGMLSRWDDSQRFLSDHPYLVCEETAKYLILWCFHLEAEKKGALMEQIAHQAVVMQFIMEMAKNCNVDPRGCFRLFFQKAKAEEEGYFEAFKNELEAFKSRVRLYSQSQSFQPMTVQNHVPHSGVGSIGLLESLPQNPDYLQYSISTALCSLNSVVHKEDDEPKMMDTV

Row | Target | log2 fold change [1] | log2 fold change [2] | log2 fold change [3] | log2 fold change [4] | log2 fold change [5] | log2 fold change [6] | log2 fold change [7] | log2 fold change [8] | log2 fold change [9] | log2 fold change [10] | log2 fold change [11] | log2 fold change [12] | log2 fold change [13] | log2 fold change [14] | log2 fold change [15] | log2 fold change [16] | log2 fold change [17] | log2 fold change [18] | log2 fold change [19] | log2 fold change [20]
1 | CETN3 (UniProt O15182) | 0.037 | -0.028 | 0.006 | 0.042 | 0.032 | -0.014 | -0.043 | 0.032 | -0.013 | -0.287 (active) | -0.027 | -0.022 | 0.013 | 0.015 | 0.128 | -0.008 | -0.006 | -0.003 | -0.021 | 0.082
2 | COX15 (UniProt Q7KZN9) | 0.057 | 0.023 | -0.037 | -0.018 | 0.05 | 0.021 | 0.006 | 0.085 | -0.044 | -0.015 | 0.071 | 0.004 | -0.015 | -0.009 | -0.008 | -0.003 | -0.236 (active) | -0.017 | 0.023 | 0.002
3 | CHAMP1 (UniProt Q96JM3) | -0.035 | -0.357 (active) | 0.181 | 0.016 | -0.038 | -0.095 | 0.014 | 0.063 | 0.038 | -0.302 | 0.103 | -0.007 | -0.139 | -0.036 | -0.064 | -0.104 | 0.053 | -0.001 | 0.048 | 0.049
4 | CAMSAP1 isoform 3 (UniProt Q5T5Y3) | -0.044 | -0.576 (active) | 0.184 | 0.068 | 0.033 | -0.003 | -0.232 | -0.011 | 0.03 | -0.254 | -0.084 | -0.175 | -0.027 | 0.071 | -0.191 | 0.051 | 0.048 | -0.071 | 0.065 | 0.017
5 | CAMK2G isoform 6 (UniProt Q13555) | 0.095 | -0.15 | 0.072 | -0.028 | -0.063 | 0.042 | 0.035 | -0.008 | 0.064 | -0.319 | -0.005 | -0.088 | 0.123 | -0.012 | 0.25 | 0.14 | 0.061 | 0.129 | 0 | -0.074
6 | CES2 isoform 4 (UniProt O00748) | 0.033 | 0.108 | 0.1 | -0.168 | 0.187 | -0.012 | -0.02 | 0.023 | 0.034 | 0.054 | 0.04 | 0.196 | 0.065 | 0.115 | 0.247 | -0.164 | 0.3 | 0.218 | -0.145 | 0.044
7 | CPQ (UniProt Q9Y646) | -0.144 | -0.27 (active) | -0.036 | 0.062 | -0.011 | -0.039 | -0.021 | -0.006 | 0.032 | -0.035 | 0.039 | -0.012 | 0.045 | 0.02 | -0.049 | -0.035 | -0.042 | -0.031 | 0.008 | 0.006
8 | CA8 (UniProt P35219) | -0.055 | -0.329 (active) | 0.038 | 0.01 | -0.035 | -0.093 | -0.002 | 0.044 | -0.099 | -0.127 | -0.054 | -0.023 | -0.127 | 0.084 | 0.118 | -0.163 | 0.068 | 0.018 | 0.024 | 0.014
9 | CRLF3 (UniProt Q8IUI8) | -0.085 | -0.277 | 0.067 | 0 | -0.069 | -0.041 | 0.024 | 0.041 | 0.031 | -0.268 (active) | -0.209 | -0.124 | -0.161 | 0.054 | 0.051 | -0.076 | 0.026 | 0.036 | 0.074 | -0.013
10 | C19orf53 (UniProt Q9UNZ5) | 0.205 | 0.412 | 0.045 | -0.264 | 0.104 | 0.239 | -0.189 | -0.182 | 0.34 | 0.2 | -0.069 | -0.03 | 0.33 | 0.129 | 0.155 | 0.296 | 0.257 | 0.053 | 0.136 | 0.036
11 | COX7B (UniProt P24311) | -0.011 | 0.024 | -0.052 | 0.023 | 0.065 | -0.035 | 0.04 | -0.033 | 0.015 | 0.323 (active) | 0.174 | 0.058 | 0.026 | -0.087 | 0.059 | 0 | -0.02 | -0.049 | -0.036 | -0.073
12 | CPSF7 isoform 3 (UniProt Q8N684) | 0.077 | 0.039 | 0.053 | -0.042 | 0.004 | -0.015 | -0.014 | -0.029 | -0.001 | 0.006 | 0.006 | 0.026 | -0.018 | 0.032 | -0.071 | 0.014 | 0.033 | -0.014 | -0.014 | -0.044
13 | CDC37L1 (UniProt Q7L3B6) | -0.14 | -0.199 | 0.059 | 0.029 | 0.02 | 0.091 | -0.054 | 0.005 | 0.001 | -0.048 | -0.003 | 0.021 | -0.093 | -0.308 (active) | 0.002 | 0.059 | -0.058 | -0.013 | 0.005 | 0.018
14 | CASTOR2 (UniProt A6NHX0) | 0.025 | 0.254 | -0.042 | 0.061 | -0.024 | 0.123 | -0.035 | 0.034 | -0.022 | 0.066 | 0.042 | 0.039 | 0.027 | 0.036 | -0.082 | -0.092 | -0.048 | 0.032 | 0.04 | 0
15 | CCAR1 (UniProt Q8IX12) | 0.079 | 0.149 | 0.063 | 0.008 | -0.029 | -0.219 | 0.018 | 0.046 | -0.039 | -0.319 (active) | -0.038 | -0.027 | -0.17 | -0.001 | -0.039 | -0.021 | 0.026 | 0.086 | -0.005 | -0.033
16 | CPSF3 (UniProt Q9UKF6) | -0.105 | -0.252 (active) | 0.043 | -0.013 | -0.032 | -0.008 | 0.033 | 0.014 | -0.032 | 0.003 | 0.009 | -0.086 | -0.052 | 0.04 | 0.07 | -0.098 | -0.011 | -0.049 | 0.03 | -0.009
